Records with an inconclusive call do not appear. A number with no mark means an inactive call. The source made the active and inactive calls. Calls come from the whole dose curve; as a rule, active = well fitted cell-killing curve with a large enough effect; inconclusive = small, poorly fitted or top-dose-only effect, or effect the other way; inactive = no such curve, though single readings can be large or run the other way.
Experiment: Viability qHTS for spleen associated tyrosine kinase inhibitor (SYKi) naive MV4-11 cells (AID 1963823); note: nearly all actives have a fitted effect of over 40% in size
Details: MV4-11 AML viability, CellTiter-Glo luminescence, 72 h; series mostly up to 45 µM; viability (% of control): at the top concentration
Method in brief: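 CellTiter-Glo luminescence, 10 min room-temperature incubation, gave viability. Cells: naive MV4-11 (500/well), treated 72 hr at 37 C, 5% CO2.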
Potency is the fitted concentration of half-maximal effect.

| SMILES | viability (% of control) | Potency |
| --- | --- | --- |
| C[C@@H](c1ccccc1)N(C(N)=NC#N)c1cccc2ncccc12 | 69.5% |  |
| CCCCC1CCC(c2nc(-c3ccncc3)no2)CC1 (stereo unspecified) | 56.8% |  |
| CC1=C2C(=O)C=C(CO)C2[C@H]2OC(=O)[C@H](C)[C@@H]2[C@@H](OC(=O)Cc2ccc(O)cc2)C1 (stereo partly specified) | 74.2% [at 17.3 µM] |  |
| CC(=O)Nc1cccc2c1c(Sc1ccc(Cl)cc1)c(C)n2CC(=O)O | 56.9% |  |
| C/C1=C\CC[C@]2(C)O[C@H]2C(=O)c2c(C)coc2C1 | 42.6% |  |
| CC1(C(=O)O)CCCC2(C)C3CCC4CC3(CCC12)CC4=O (stereo unspecified) |  | 13 µM (active) |
| CC(=O)O[C@H]1C[C@@](O)(C(C)C)C2[C@@H](OC(=O)c3ccc(O)cc3)C[C@@]3(C)O[C@H]3C[C@]21C (stereo partly specified) | 46.7% [at 17.3 µM] |  |
| CC#CCn1c(N2CCCC(N)C2)nc2c1c(=O)n(Cc1nc(C)c3ccccc3n1)c(=O)n2C (stereo unspecified) | 73.3% |  |
| CCOC(=O)[C@H](CCc1ccccc1)CC1(C(=O)N[C@H]2CCc3ccccc3N(CC(=O)O)C2=O)CCCC1 |  | 14.6 µM (active) |
| COc1ccc(-c2c(C)c(C(=O)NN3CCCCC3)nn2-c2ccc(Cl)cc2Cl)cc1 |  | 16.4 µM (active) |
| COc1ccc2cc(C(C)C(=O)Oc3ccc(C(N)=S)cc3)ccc2c1 (stereo unspecified) | 73.3% |  |
| CCc1c(-c2ccccc2)c(-c2ccccc2)nn1-c1ccccc1-c1cccc(OCC(=O)O)c1 | 91.2% |  |
| CC(O)/C=C/C1OC(=O)CC1Nc1ccc(C(=O)O)cc1 (stereo unspecified) | 84.7% |  |
| Cn1cc(C2=C(c3coc4ccccc34)C(=O)NC2=O)c2cc(Br)ccc21 |  | 14.6 µM (active) |
| CC1=CCC[C@@H]2[C@@](C)(CCc3ccoc3)[C@H](C(=O)O)CC[C@@]12C |  | 2.86 µM (active) |
| C=CC(C)(C)c1[nH]c2ccccc2c1C1=C(O)C(=O)C(c2c[nH]c3c(CC=C(C)C)cccc23)=C(O)C1=O |  | 18.4 µM (active) |
| C[C@@H]1CCC2C(C)(C)[C@H](O)[C@H](O)C[C@]2(C)[C@@]12Cc1c(O)cc3c(c1O2)CN(CCCC(=O)O)C3=O (stereo partly specified) | 73.3% [at 17.3 µM] |  |
| C/C=C/C=C/C=C/C(=O)OC1C=C2C(O)OC(=O)[C@]2(O)[C@@]2(C)CCCC(C)(C)[C@H]12 (stereo partly specified) |  | 6.32 µM (active) |

| SMILES | viability (% of control) | Potency |
| --- | --- | --- |
| C=C1C(OC(C)=O)CCC2(C)CCC(C(C)(C)O)CC12 (stereo unspecified) | 71.6% |  |
| CC1(C(=O)O)CCCC2(C)C1CCC13CC(CCC21)C1(CO)OC31 (stereo unspecified) | 59.7% |  |
| CCOc1cccc2c1OC(c1ccc(F)cc1)C([N+](=O)[O-])=C2 (stereo unspecified) |  | 1.16 µM (active) |
| CC1CCC2(C(=O)O)CCC3(C)C(=CCC4C5(C)CCC(O)C(C)(C(=O)O)C5CCC43C)C2C1(C)O (stereo unspecified) | 69.1% [at 17.3 µM] |  |
| [N-]=[N+]=N[C@]1(CO)O[C@@H](n2ccc(N)nc2=O)[C@@H](O)[C@@H]1O | 70.1% |  |
| COc1ccc(C2(O)c3c(ccc4c3OC(C)(CCC=C(C)C)C=C4)NC(=O)C2OC)cc1 (stereo unspecified) | 25.5% [at 17.3 µM] |  |
| CC1(C)CC(=O)N(CCCCN2CCN(c3ncccn3)CC2)C(=O)C1 | 82.6% |  |
| CCCCCOC(=O)Nc1nc(=O)n(C2O[C@H](C)[C@@H](O)[C@H]2O)cc1F (stereo partly specified) | 79.5% |  |
| CC1OC(O[C@H]2CC[C@@]3(C)C(CC[C@]4(C)C3CC=C3C5CC(C)(C)CC[C@]5(C(=O)OC5OC(CO)C(OC6OC(COC7OCC(O)C(O)C7O)C(O)C(O)C6O)C(O)C5O)CC[C@]34C)C2(C)C)C(O)C(O)C1OC1OCC(OC2OCC(O)C(O)C2O)C(O)C1O (stereo partly specified) |  | 0.155 µM (active) |
| Nc1nc2c(cnn2CCCc2ccc(O)cc2)c2nc(-c3ccco3)nn12 | 73.2% |  |
| C=CC(=O)N1CCC[C@@H](n2nc(-c3cccc(C(=O)Nc4ccc(C(C)C)c(C)c4)c3)c3c(N)ncnc32)C1 |  | 1.46 µM (active) |
| CC(C)C1NC(=O)C(CC2(O)c3ccccc3N3C(=O)C(Cc4ccccc4)NC32)NC1=O (stereo unspecified) | 70.2% [at 17.3 µM] |  |
| C=CCc1ccc(O[C@@H]2O[C@H](CO[C@@H]3O[C@@H](C)[C@H](O)[C@@H](O)[C@H]3O)[C@@H](O)[C@H](O)[C@H]2O)cc1 | 85.3% [at 17.3 µM] |  |
| CC1C(=O)CC2C3CCC(C(=O)O)C12CC3(C)CO (stereo unspecified) | 49.7% |  |
| COc1cc2c(cc1O)CC(O)(CO)C(CO)C2c1ccc(OC2OC(CO)C(O)C(O)C2O)c(OC)c1 (stereo unspecified) | 73.3% [at 17.3 µM] |  |
| CC1=C(C)C(=O)OC(C(C)(O)C2CCC3C4CC=C5CC(OC6OC(COC7OC(CO)C(O)C(O)C7O)C(O)C(O)C6O)CC(O)C5(C)C4CCC32C)C1 (stereo unspecified) | 65.8% [at 17.3 µM] |  |
| C=C(CC/C=C(\C)C(=O)O)C1(O)CC=C(C)CC1 (stereo unspecified) | 79.6% |  |
| CC(O)CCc1ccc(O[C@@H]2O[C@H](CO)[C@@H](O)[C@H](O)[C@H]2O)cc1 (stereo partly specified) | 110% |  |

Reference: PubChem BioAssay (NCATS)
